Screening data as filed in PubChem.
PKM2 act: activators of human pyruvate kinase M2. Potency, µM (top dose mostly 57.5 µM), without a hit: at the highest dose activation, most hits filed as activators. actives 0.34% (n = 260,000). purified PKM2, Kinase-Glo ATP luminescence, activation; response scale: 0% is enzyme alone, no compound; note: potency is the fitted concentration of half-maximal effect; nearly all actives have a fitted effect of over 55% in size
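Purified hPK-M2 (>95% pure) converted ADP (0.1 mM final) to ATP with 0.5 mM PEP in 50 mM imidazole pH7.2, KCl, MgCl2, Tween 20, BSA; 1 h at room temperature. ATP detected by Kinase-Glo luminescence.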
RORgamma inh: blocks mouse ROR gamma transcriptional activity; P51450; Drosophila S2 Gal4-RORgamma UAS-luciferase reporter, 20 h; Potency, µM (doses to about 53.6 µM), for the others: at the highest dose activity change, negative = inhibition, most hits filed as inhibitors; actives 5.4% (n = 310,000); AID 2551; note: potency is the fitted concentration of half-maximal effect; nearly all actives have a fitted effect of over 60% in size
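Drosophila S2 cells stably expressing Gal4-DBD/mouse RORγ fusion under metallothionein promoter plus UAS-luciferase; compound 1 h, then 700 uM CuSO4 induction for 20 h at ambient temperature; inhibition read as reduced luminescence.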
Six1-Eya2 inh: Six1/Eya2 interaction inhibition. AlphaScreen GST-Six1/His-Eya2 binding, biochemical; hits give low values. activity change, % (no concentration beside the values). actives 0.56% (n = 360,000); in the data active = activity change below about -65%; inconclusive = mostly about -30% to -63%
Target sequence (O00167 whole entry, looked up): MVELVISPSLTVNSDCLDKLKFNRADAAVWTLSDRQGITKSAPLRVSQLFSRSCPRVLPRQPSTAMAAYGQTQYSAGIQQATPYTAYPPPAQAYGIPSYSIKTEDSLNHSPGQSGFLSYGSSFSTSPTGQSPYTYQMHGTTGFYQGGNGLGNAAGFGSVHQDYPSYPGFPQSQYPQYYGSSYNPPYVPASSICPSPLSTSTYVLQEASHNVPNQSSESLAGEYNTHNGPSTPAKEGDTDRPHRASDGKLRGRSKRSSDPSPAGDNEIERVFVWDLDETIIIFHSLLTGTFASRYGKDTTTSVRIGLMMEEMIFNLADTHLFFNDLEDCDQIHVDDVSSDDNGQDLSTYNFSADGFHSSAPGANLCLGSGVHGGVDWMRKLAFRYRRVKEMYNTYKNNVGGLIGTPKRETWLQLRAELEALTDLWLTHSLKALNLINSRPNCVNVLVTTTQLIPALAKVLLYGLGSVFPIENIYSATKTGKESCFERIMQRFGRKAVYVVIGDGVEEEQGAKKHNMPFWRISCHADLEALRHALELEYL
Target sequence (Q15475 whole entry, looked up): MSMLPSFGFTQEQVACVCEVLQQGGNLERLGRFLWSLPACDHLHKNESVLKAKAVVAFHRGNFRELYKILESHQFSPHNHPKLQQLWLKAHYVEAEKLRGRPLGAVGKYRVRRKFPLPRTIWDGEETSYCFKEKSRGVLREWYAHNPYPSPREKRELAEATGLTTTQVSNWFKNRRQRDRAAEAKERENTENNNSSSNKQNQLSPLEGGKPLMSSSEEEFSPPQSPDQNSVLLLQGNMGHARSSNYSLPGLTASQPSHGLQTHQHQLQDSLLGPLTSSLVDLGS
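AlphaScreen luminescence read after one hour at 37 °C in darkness. Pin-transferred compounds met GST-Six1 and His-Eya2 protein (5X stock 250 nM/500 nM) plus glutathione donor and Ni-chelate acceptor beads (5X, 50 ug/mL).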
VP16 counter: counter-screen for ROR gamma inhibitors: Gal4-VP16 reporter | Drosophila S2 Gal4-VP16 UAS-luciferase, luminescence, 20 h | Potency, µM (top dose mostly 53.6 µM), inactives show at the top dose activity, negative = inhibition, actives largely listed as inhibitors | actives 3.5% (n = 310,000);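 note: Gal4-VP16 expression switched on by copper sulfate through the metallothionein promoter; potency is the fitted concentration of half-maximal effect; nearly all actives have a fitted effect of over 50% in size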
CtBP-E1A blk: blocks the CtBP interaction with E1A | AlphaScreen GST-E1A/His-CtBP binding, 1536-well; hits give low values | activity change, % (no concentration beside the values) | actives 0.49% (n = 340,000) | AID 651724; in the data active = activity change below about -65%; inconclusive = mostly about -30% to -63%
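Homogeneous bead-based format: GST-tagged E1A captured on glutathione donor beads, His-tagged CtBP on nickel acceptor beads; compounds precede bead addition by 2 h at 37 °C.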
An asterisk follows results filed as active; ? = inconclusive; . = not tested or not shown; [ ] = dose if it differs, or a comment. In the library only some 5.6% were active in any assay of this set; here they are far more common. Unless noted, calls come from the whole dose curve; as a rule, active = well fitted curve in the direction sought with a large enough effect; inconclusive = small, poorly fitted or top-dose-only effect, or another doubt; inactive = no such curve, though single readings can be large; an effect the other way counts as inactive or inconclusive. % is set by controls: 0 for no effect and ±100 for the full control effect.

SMILES	PKM2 act	RORgamma inh	Six1-Eya2 inh	VP16 counter	CtBP-E1A blk
COc1ccc(-c2csc(NC(=S)NC(=O)/C=C/c3ccco3)n2)cc1Br	7.0%	7.94µM*	-4.2	?	3.2
COc1ccc(C(=O)Nc2nnc(SCC(=O)NC3CCCC3)s2)c(OC)c1	2.8%	3.16µM*	8.0	?	4.3
C=CCNC(=S)NNC(=O)c1ccccc1	9.6%	?	4.4	?	-3.6
Cc1ccc(CNC(=O)C2c3ccccc3C(=O)N3CCc4ccccc4C23)o1 (stereo not drawn)	10µM*	-0.5%	-0.7	-7.2%	-7.5
COc1cc(OC)c(/C=N/NC(=O)Cn2nc([N+](=O)[O-])cc2C)c(OC)c1	-0.3%	17.8%	50.8	-8.1%	1.0
COc1ccccc1N=Nc1nc(-c2ccccc2)c(-c2ccccc2)[nH]1	-1.5%	3.16µM*	?	5.01µM*	12.5
CCn1c(-c2cc(-c3ccc(OC(C)C)cc3)nc3ccccc23)n[nH]c1=S	3.2%	12.6µM*	-10.5	?	-15.6
CCCCn1c(O)c(N=Nc2ccccn2)c2ccccc21	-0.6%	10µM*	14.6	?	20.3
CC(C)NC(=S)N/N=C/c1c[nH]c2ccccc12	-1.7%	3.55µM*	-13.0	1.41µM*	-4.8
O=c1cc(CO)[nH]cc1OCc1ccccc1	-1.4%	-29.1%	3.4	-1.5%	10.3
Cc1conc1NC(c1cccs1)c1ccc2cccnc2c1O (stereo not drawn)	-0.5%	2.51µM*	.	5.62µM*	.
COC(=O)C(C)Sc1nc2c(cnn2-c2ccc(Cl)cc2)c(=O)[nH]1 (stereo not drawn)	.	14.1%	5.2	0.3%	2.8
Cc1[nH]c(C)c(C(=O)/C=C/c2ccc([N+](=O)[O-])cc2)c1C	-0.4%	1.12µM*	-2.6	?	.
CCC1(c2ccccc2)NC(=S)N(c2cccc(C)c2C)N1 (stereo not drawn)	-1.5%	1.26µM*	5.9	7.94µM*	-22.6
CC(C)Oc1cccc(C(=O)NC(=S)Nc2cccc(NC(=O)c3ccccc3Cl)c2)c1	1.1%	11.2µM*	-0.2	8.91µM*	-2.0
Cn1ncc2c(NNC(=O)Cc3ccccc3)ncnc21	-5.5%	16.3%	2.8	-7.0%	-0.8
CCOc1cc(/C=C(\C#N)C(N)=O)ccc1OS(=O)(=O)c1ccccc1	14.1µM*	-66.6%	-0.3	?	5.1
COc1ccc(CCNC(=O)c2ccc(S(=O)(=O)N3CCCCC3)cc2)cc1	.	.	10.3	.	.
CCOc1cc(/C=N/Nc2nn3cnnc3c3ccccc23)ccc1O	-55.3%	-31.4%	-88.0*	-19.0%	-66.7*
Nc1nc2n(n1)C(=O)CC(c1ccccc1)N2 (stereo not drawn)	2.5%	-4.1%	1.6	-3.1%	.
Cc1ccc2cc(CN(CC3CCCO3)C(=O)NC3CCCCC3)c(=O)[nH]c2c1C (stereo not drawn)	1.1%	3.16µM*	1.7	?	11.9
COc1ccc(-c2csc(NC(=S)NC(=O)/C=C/c3ccc(C(C)C)cc3)n2)cc1OC	3.9%	3.98µM*	-3.1	7.94µM*	2.8
CN(CC(=O)Nc1ccc(F)c(F)c1F)C(=O)C1CCCN1C(=O)c1cccs1 (stereo not drawn)	.	.	-7.3	.	-5.6
CCCC1(c2ccccc2)NC(=O)N(CC(=O)NCC2COc3ccccc3O2)C1=O (stereo not drawn)	.	.	4.4	.	4.4
O=C(N/N=C1/CC2CCC1C2)c1cc2ccccc2cc1O (stereo not drawn)	-1.4%	0.891µM*	-0.4	0.794µM*	1.4
SMILES	PKM2 act	RORgamma inh	Six1-Eya2 inh	VP16 counter	CtBP-E1A blk
CC(C)NC(=S)N/N=C/c1ccc(N2CCOCC2)cc1	-15.2%	2.82µM*	-7.7	4.47µM*	.
CC(=O)Nc1cccc(NC(=S)Nc2cccc3ccccc23)c1	-3.2%	12.6µM*	-10.7	?	3.5
CCCCNC(=S)NNC(=O)c1ccc(Br)o1	-2.7%	0.794µM*	-13.3	-25.4%	-6.8
COc1ccc(Cl)cc1NC(=O)CN(C)C(=O)c1n[nH]c2ccccc12	.	.	4.0	.	-5.5
Cc1onc(-c2ccccc2Cl)c1C(=O)N(C)C1CCCCC1	-9.4%	-14.3%	18.9	2.51µM*	0.0
O=C(/C=C/c1cccc(O)c1)c1cccnc1	2.7%	8.91µM*	6.9	?	2.9
O=C(c1ccccc1)c1nc[nH]c1C(=O)Nc1ccccc1	-4.6%	0.708µM*	4.7	1.58µM*	-1.7
COc1cc(/C=N/NC(=O)C2=NNC(=O)C2C)ccc1O (stereo not drawn)	0.3%	-11.5%	-3.2	?	6.1
S=C(N/N=C/c1ccc(Cl)c(Cl)c1)Nc1ccccc1Cl	-9.4%	0.316µM*	-0.2	0.794µM*	-0.6
O=C(NC(NCc1ccccn1)(C(F)(F)F)C(F)(F)F)c1ccco1	-0.9%	10µM*	-73.4*	-14.7%	?
COc1cc2[nH]c(=S)nc(NCCC(C)C)c2cc1OC	-6.2%	4.47µM*	-86.6*	8.91µM*	-88.9*
Cc1ccccc1C(=O)Nc1ccc(C(=O)N/N=C/c2ccccn2)cc1	1.7%	-12.9%	-3.8	-9.8%	-12.5
COC(=O)C(Cc1c[nH]c2ccccc12)NC(C)=O (stereo not drawn)	0.7%	14.1µM*	9.5	-2.0%	-6.0
COc1cccc(NC(=O)c2cc3ccccc3oc2=O)c1	-8.2%	6.31µM*	-7.0	10µM*	.
N/C(=N\c1nc2ccccc2o1)NC(=O)c1ccc(F)cc1	1.8%	2.51µM*	7.8	5.62µM*	-2.2
O=C(C1=C[C@@H](C2CCCCC2)C[C@@H](OCc2ccc(CO)cc2)O1)N1CCN(Cc2ccccc2)CC1	-0.4%	?	-18.5	12.6µM*	-8.8
Cc1cc2nc(C)c(=O)n(C)c2cc1C	7.2%	-13.7%	-6.3	7.4%	1.4
O=C(Nc1ccccn1)c1ccco1	0.4%	6.4%	0.6	2.7%	9.2
C/C(=N\NC(=O)c1cccc2ccccc12)c1ccccn1	-0.9%	.	-90.8*	.	-91.9*
CN(C)c1cc[n+](CC(=O)c2ccc(OC(F)F)cc2)cc1	-0.8%	-30.7%	5.8	?	7.2
CC(C)C[C@H](NC(=O)CNC(=O)[C@H](C)NC(=O)[C@H](CC(C)C)NC(=O)[C@H](CCCNC(=N)N)NC(=O)[C@H](Cc1cnc[nH]1)NC(=O)[C@@H](NC(=O)[C@@H](NC(=O)[C@@H]1CSSC[C@H](NC(=O)[C@@H](N)CO)C(=O)N[C@@H](CC(N)=O)C(=O)N[C@@H]([C@@H](C)O)C(=O)N[C@@H](C)C(=O)N[C@@H]([C@@H](C)O)C(=O)N1)C(C)C)[C@@H](C)O)C(=O)N[C@@H](CC(C)C)C(=O)N[C@@H](CO)C(=O)N[C@@H](CCCNC(=N)N)C(=O)N[C@@H](CO)C(=O)NCC(=O)NCC(=O)N[C@H](C(=O)N[C@H](C(=O)N[C@@H](CCCCN)C(=O)N[C@@H](CC(=O)O)C(=O)N[C@@H](CC(N)=O)C(=O)N[C@@H](Cc1ccccc1)C(=O)N[C@H](C(=O)N1CCC[C@H]1C(=O)N[C@H](C(=O)N[C@@H](CC(N)=O)C(=O)N[C@H](C(=O)NCC(=O)N[C@@H](CO)C(=O)N[C@@H](CCCCN)C(=O)N[C@@H](C)C(=O)N[C@@H](Cc1ccccc1)C(N)=O)C(C)C)[C@@H](C)O)C(C)C)C(C)C)C(C)C	.	14.7%	.	-2.0%	.
O=C(O)C1Nc2c(O)cc(Cl)c([N+](=O)[O-])c2C2C=CCC12 (stereo not drawn)	?	10µM*	?	-7.6%	.
COCCn1c(=O)cnc2cnc(N3CCN(C)CC3)nc21	.	?	.	-12.1%	.
O=C(COC(=O)c1cncc(Br)c1)NCc1cccs1	.	.	-0.7	.	.
CN(C)c1ccc(N=Nc2ccc(S(N)(=O)=O)cc2)cc1	10.5%	-38.0%	-15.4	-29.9%	-7.4
Cc1ccccc1OCCC(=O)OCC(=O)Nc1c(C)nn(-c2ccccc2)c1C	.	.	5.7	.	-19.0
COc1ccc2nc(N3CCCC(C(=O)NCCc4ccc(OC)c(OC)c4)C3)sc2c1 (stereo not drawn)	5.1%	?	-9.2	-7.1%	1.1
COc1cccc(C=NCCCN=Cc2cccc(OC)c2O)c1O	.	7.94µM*	6.3	-2.6%	-0.5
